Assay results reported in PubChem BioAssay (Tox21).
Results filed as inconclusive are left out. Activity calls are given as the source filed them. Unless noted, the call rests on the fitted dose curve; in most records, active means well fitted curve in the direction sought with a large enough effect in the repeat runs; inconclusive means weak or mixed curves; inactive means no such curve, though single readings can be large; an effect the other way counts as inactive or inconclusive.

How the values were obtained:
[1] = qHTS assay to identify small molecule agonists of the estrogen receptor alpha (ER-alpha) signaling pathway in the presence of an antagonist - cell viability counter screen (AID 1259386);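 further: series mostly up to about 92 µM; cells exposed to compounds for 22 h at 37 °C before the viability read; nearly all actives have a fitted effect of over 30% in size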
How it was run: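 In this counter screen, compound effects on VM7Luc4E2 viability were tested in the presence of the antagonist ICI-182,780 at 10.0nM final. Compounds were dosed at 15 concentrations, exposure lasted 22hr, and the CellTiter-Fluor signal was read.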

[2] = molecular target: Progesterone receptor (Homo sapiens) (UniProt P06401); assay: qHTS assay to identify small molecule agonists of the progesterone receptor (PR) signaling pathway (AID 1346784; calls by dose curve; further: nearly all actives have a fitted effect of over 30% in size)
Progesterone receptor (Homo sapiens), sequence (P06401 whole entry, looked up): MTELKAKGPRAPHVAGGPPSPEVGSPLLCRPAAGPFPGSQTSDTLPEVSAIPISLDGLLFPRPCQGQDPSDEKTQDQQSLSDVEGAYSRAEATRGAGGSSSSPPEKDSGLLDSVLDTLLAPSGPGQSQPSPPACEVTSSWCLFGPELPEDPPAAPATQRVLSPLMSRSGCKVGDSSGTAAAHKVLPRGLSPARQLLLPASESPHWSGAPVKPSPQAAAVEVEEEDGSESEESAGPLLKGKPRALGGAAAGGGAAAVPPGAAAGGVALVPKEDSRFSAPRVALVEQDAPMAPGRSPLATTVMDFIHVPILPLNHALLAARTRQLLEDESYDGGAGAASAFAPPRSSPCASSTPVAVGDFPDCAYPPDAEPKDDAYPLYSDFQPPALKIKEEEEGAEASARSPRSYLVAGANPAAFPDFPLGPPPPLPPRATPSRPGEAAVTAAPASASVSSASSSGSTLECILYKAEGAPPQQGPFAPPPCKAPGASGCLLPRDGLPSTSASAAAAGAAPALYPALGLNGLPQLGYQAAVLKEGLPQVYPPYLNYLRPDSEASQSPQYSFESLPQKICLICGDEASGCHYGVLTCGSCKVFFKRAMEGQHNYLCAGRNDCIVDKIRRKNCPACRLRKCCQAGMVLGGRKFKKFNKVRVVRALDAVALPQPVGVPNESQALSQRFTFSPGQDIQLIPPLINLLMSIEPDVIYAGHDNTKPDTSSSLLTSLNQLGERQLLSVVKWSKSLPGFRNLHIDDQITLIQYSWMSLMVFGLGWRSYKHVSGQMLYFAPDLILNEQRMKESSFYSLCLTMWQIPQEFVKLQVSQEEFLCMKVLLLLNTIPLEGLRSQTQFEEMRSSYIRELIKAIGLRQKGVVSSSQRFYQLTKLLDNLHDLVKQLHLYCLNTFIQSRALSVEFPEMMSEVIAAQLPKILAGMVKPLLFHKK
How it was run: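 Reporter assay, GripTite PR-UAS-bla HEK 293T cells: 16 hr exposure to DMSO-dissolved compounds at 37C, 5% CO2, in steroid-depleted (2% charcoal-stripped FBS) medium; beta-lactamase measured by FRET fluorescence.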

[3] = qHTS assay to identify small molecule antagonists of the TGF-beta/Smad signaling pathway - cell viability counter screen (AID 1346824); further: nearly all actives have a fitted effect of over 50% in size
How it was run: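 SBE-bla HEK 293T cells, incubated overnight, then compound plus 0.25 ng/mL TGF-beta1 (stock added) for 5 hr at 37 C. Viability was read in the same wells by CellTiter-Glo luminescence after 30 min at room temperature.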

[4] = qHTS assay to identify small molecule agonists of the TGF-beta/Smad signaling pathway (AID 1346859; active means well fitted activation curve with a large enough effect in the signal ratio in the repeat runs, not every such curve was filed as active; the % refers to the signal ratio; further: series mostly up to about 77 µM)
How it was run: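 Screening used HEK 293T SBE-bla cells at 4,000/well. Test agents: 5 hr, 37 C. Detection: FRET substrate, 2 hr RT, then excitation 405 nm with emissions at 460 and 530 nm.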

[5] = molecular target: Thyrotropin-releasing hormone receptor (Homo sapiens) (UniProt P34981); assay: qHTS assay to identify small molecule antagonists of the thyrotropin-releasing hormone receptor (TRHR) signaling pathway (AID 1346877; active means well fitted inhibition curve with a large enough effect in the repeat runs, not every such curve was filed as active; further: series mostly up to about 51 µM)
Thyrotropin-releasing hormone receptor (Homo sapiens), sequence (P34981 whole entry, looked up): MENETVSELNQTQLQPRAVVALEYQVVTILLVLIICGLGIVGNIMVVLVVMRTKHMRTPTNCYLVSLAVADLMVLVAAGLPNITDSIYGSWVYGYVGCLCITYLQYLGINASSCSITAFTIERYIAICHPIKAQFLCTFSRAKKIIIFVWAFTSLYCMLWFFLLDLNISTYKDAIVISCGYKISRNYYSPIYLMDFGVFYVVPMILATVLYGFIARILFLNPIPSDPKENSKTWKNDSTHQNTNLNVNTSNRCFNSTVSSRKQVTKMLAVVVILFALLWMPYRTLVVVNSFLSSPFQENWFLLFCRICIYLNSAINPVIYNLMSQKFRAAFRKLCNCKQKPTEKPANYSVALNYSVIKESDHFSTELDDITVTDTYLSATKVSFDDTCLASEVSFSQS
How it was run: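 Kinetic fluorescence (3 min, 1 s resolution) following stimulation with TRH at 1 nM final; HEK293 cells bearing human TRHR; 5 min compound preincubation at RT; concentration-response over 15 points, triplicates.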

[6] = molecular target: Thyrotropin-releasing hormone receptor (Homo sapiens) (UniProt P34981); assay: qHTS assay to identify small molecule agonists of the thyrotropin-releasing hormone receptor (TRHR) signaling pathway (AID 1346891; calls by dose curve; further: series mostly up to about 58 µM)
How it was run: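 Readout was intracellular calcium fluorescence in TRHR-Hek293 cells. Cells were incubated 18 h, dye-loaded 2 h at 37 °C, and treated with compound in agonist mode.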

[7] = Caspase-3/7 induction in HepG2 cells by small molecules, qHTS assay (AID 1346978); further: nearly all actives have a fitted effect of over 15% in size
How it was run: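 Wild-type HepG2 cells, 2,000/well, settled 5 hr at 37 C and 5% CO2, then compound-treated for 17 hr; caspase-3/7 activity read by luminescent Caspase-Glo 3/7 after 30 min at room temperature.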

[8] = Caspase-3/7 induction in CHO-K1 cells by small molecules, qHTS cell viability counter screen (AID 1346979); further: nearly all actives have a fitted effect of over 35% in size
How it was run: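 Following a 5hr settling period, CHO-K1 cells at 1,500 per well received DMSO-dissolved compounds. Cell viability was quantified 16hr later by CellTiter-Fluor fluorescence, measured after 1hr with reagent at 37C.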

[9] = Caspase-3/7 induction in CHO-K1 cells by small molecules, qHTS assay (AID 1346980); further: nearly all actives have a fitted effect of over 15% in size
How it was run: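 Wild-type CHO-K1 cells exposed to compounds for 17hr at 37 C, 5% CO2. Caspase-3/7 activity then measured by Caspase-Glo 3/7 luminescence after 30min at room temperature.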

[10] = Caspase-3/7 induction in HepG2 cells by small molecules, qHTS cell viability counter screen (AID 1346981); further: series mostly up to about 92 µM; nearly all actives have a fitted effect of over 30% in size
How it was run: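 In this quantitative HTS counter screen, compounds delivered in DMSO were left on unmodified HepG2 cells for 16 hr at 37 C. Viability was then determined fluorometrically with CellTiter-Fluor, in parallel with caspase-3/7 induction in the same wells.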

[11] = molecular target: Nuclear receptor subfamily 1 group I member 2 (Homo sapiens) (UniProt O75469); assay: Human pregnane X receptor (PXR) small molecule agonists, qHTS assay (AID 1346982); further: nearly all actives have a fitted effect of over 35% in size
Nuclear receptor subfamily 1 group I member 2 (Homo sapiens), sequence (O75469 whole entry, looked up): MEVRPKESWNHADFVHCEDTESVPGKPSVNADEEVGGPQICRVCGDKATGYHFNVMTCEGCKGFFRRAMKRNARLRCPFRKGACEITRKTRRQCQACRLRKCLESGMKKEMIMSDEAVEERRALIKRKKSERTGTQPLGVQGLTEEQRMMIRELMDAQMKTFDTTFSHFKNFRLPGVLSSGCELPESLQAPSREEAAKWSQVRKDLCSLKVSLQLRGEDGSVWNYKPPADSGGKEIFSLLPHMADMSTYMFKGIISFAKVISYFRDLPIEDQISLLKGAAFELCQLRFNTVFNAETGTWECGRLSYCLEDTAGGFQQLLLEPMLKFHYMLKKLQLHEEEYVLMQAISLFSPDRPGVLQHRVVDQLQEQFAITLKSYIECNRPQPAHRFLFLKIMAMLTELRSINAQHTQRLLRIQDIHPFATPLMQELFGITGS
How it was run: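 Reporter HepG2 cells expressing PXR-Luc are cultured in charcoal-stripped FBS (5%), treated with compounds for 24 hr at 37 C, and assayed by ONE-Glo luminescence after 30 min at room temperature.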

[12] = qHTS assay to identify small molecule antagonists of the progesterone receptor (PR) signaling pathway - cell viability counter screen (AID 1346798); further: series mostly up to about 92 µM; nearly all actives have a fitted effect of over 50% in size
How it was run: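 In the same plates used for the beta-lactamase readout, cell viability of compound- and R5020-treated PR-UAS-bla HEK293T cells (16 hr, 37C) was assessed by CellTiter-Glo luminescence.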

[13] = qHTS assay to identify small molecule agonists of the progesterone receptor (PR) signaling pathway - cell viability counter screen (AID 1346799; calls by dose curve; further: nearly all actives have a fitted effect of over 45% in size)
How it was run: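 Multiplexed viability read: CellTiter-Glo luminescence, 30 min RT, following LiveBLAzer FRET measurement on PR-UAS-bla HEK293T cells exposed to compounds 16 hr.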

[14] = qHTS assay to identify small molecule agonists of the TGF-beta/Smad signaling pathway - cell viability counter screen (AID 1346829); further: top concentration of the series differs between compounds; nearly all actives have a fitted effect of over 45% in size
How it was run: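 In parallel with the Smad reporter read, viability of HEK 293T cells stably carrying SBE-bla is quantified by ATP luminescence following 5 hr compound treatment.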

[15] = Human pregnane X receptor (PXR) small molecule agonists, qHTS cell viability counter screen (AID 1346977); further: nearly all actives have a fitted effect of over 50% in size
How it was run: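 In each well, the PXR reporter HepG2 line was checked for viability: CellTiter-Fluor reagent added 23hr post-dosing, fluorescence read after 1hr incubation at 37C.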

[16] = molecular target: Nuclear receptor subfamily 1 group I member 2 (Rattus norvegicus) (UniProt Q9R1A7); assay: Rat pregnane X receptor (rPXR) activation by small molecules, qHTS assay (AID 1346983); conditions: rPXR luciferase reporter cells, One-Glo luminescence, 24 h; active compounds read high; further: nearly all actives have a fitted effect of over 20% in size
Nuclear receptor subfamily 1 group I member 2 (Rattus norvegicus), sequence (Q9R1A7 whole entry, looked up): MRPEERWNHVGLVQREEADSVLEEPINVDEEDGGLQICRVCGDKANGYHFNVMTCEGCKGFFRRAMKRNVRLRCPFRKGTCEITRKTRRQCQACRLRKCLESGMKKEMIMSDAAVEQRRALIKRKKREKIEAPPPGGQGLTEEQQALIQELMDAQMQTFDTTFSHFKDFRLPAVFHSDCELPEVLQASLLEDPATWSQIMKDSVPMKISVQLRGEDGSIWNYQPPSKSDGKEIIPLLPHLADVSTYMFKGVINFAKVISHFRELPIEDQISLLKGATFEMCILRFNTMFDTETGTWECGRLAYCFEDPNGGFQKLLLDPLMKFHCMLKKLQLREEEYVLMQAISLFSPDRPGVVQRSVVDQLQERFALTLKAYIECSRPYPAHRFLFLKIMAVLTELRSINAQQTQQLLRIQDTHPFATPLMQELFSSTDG
How it was run: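 Cell-based rPXR activation assay: rPXR cells, 2,000 per well, rested 5hr at 37 C, then exposed to compounds in DMSO for 24 hr at 37 C. Luciferase activity read by One-Glo luminescence after 30 min at room temperature.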

[17] = molecular target: Nuclear receptor subfamily 1 group I member 2 (Homo sapiens) (UniProt O75469); assay: CYP3A4 induction through human pregnane X receptor (PXR) by small molecules, qHTS assay (AID 1346984); further: nearly all actives have a fitted effect of over 40% in size
How it was run: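 Induction measured in HepG2-based DPX-2 cells co-expressing human PXR and a CYP3A4 promoter-driven luciferase. After a 24-hour compound exposure, cells received CYP3A4 luciferin substrate at 3uM final for 3 hours, and light output was then recorded.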

[18] = molecular target: Nuclear receptor subfamily 1 group I member 2 (Homo sapiens) (UniProt O75469); assay: Human pregnane X receptor (PXR) activation by small molecules, qHTS assay (AID 1346985); further: nearly all actives have a fitted effect of over 40% in size
How it was run: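 DPX-2 cells (HepG2 co-transfected with a PXR response element and a CYP3A4-promoter luciferase construct) were seeded at 2,000 per well, rested 5 hr at 37C, then exposed to DMSO-dissolved compounds for 24 hr. Activation was read as luciferase luminescence.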

[19] = molecular target: Acetylcholinesterase (Homo sapiens) (UniProt P22303); assay: Acetylcholinesterase (AChE) small molecule antagonists: colormetric cell-based qHTS assay (AID 1347395; calls by dose curve; further: nearly all actives have a fitted effect of over 30% in size)
Acetylcholinesterase (Homo sapiens), sequence (P22303 whole entry, looked up): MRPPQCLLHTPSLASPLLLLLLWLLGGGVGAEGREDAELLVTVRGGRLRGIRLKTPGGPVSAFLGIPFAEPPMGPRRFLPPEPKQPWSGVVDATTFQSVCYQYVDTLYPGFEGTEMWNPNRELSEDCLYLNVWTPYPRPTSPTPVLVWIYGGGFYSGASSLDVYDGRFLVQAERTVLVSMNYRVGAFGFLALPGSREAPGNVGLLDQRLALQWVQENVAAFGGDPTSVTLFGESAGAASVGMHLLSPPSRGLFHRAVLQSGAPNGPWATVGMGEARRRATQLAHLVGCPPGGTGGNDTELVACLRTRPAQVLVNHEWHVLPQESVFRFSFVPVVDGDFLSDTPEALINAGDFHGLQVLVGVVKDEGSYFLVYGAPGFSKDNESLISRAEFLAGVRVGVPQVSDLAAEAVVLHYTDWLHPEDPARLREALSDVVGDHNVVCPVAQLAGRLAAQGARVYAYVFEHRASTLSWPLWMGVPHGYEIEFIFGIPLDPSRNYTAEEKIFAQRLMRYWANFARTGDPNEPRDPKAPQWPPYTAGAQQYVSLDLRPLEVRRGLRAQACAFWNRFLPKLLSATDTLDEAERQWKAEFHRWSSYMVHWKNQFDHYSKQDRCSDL
How it was run: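 After overnight attachment at 37 C, SH-SY5Y cells get 30 min compound exposure; detection cocktail (acetylthiocholine, DTNB) then incubates 90 min at 37 C, and absorbance reflects AChE-generated thiocholine.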

[20] = molecular target: Progesterone receptor (Homo sapiens) (UniProt P06401); assay: qHTS assay to identify small molecule antagonists of the progesterone receptor (PR) signaling pathway (AID 1346795; active means well fitted inhibition curve with a large enough effect in the signal ratio in the repeat runs, not every such curve was filed as active; the % refers to the signal ratio)
How it was run: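 Stimulus R5020 at 1 nM final; cells HEK293T PR-UAS-bla; medium with 2% charcoal-stripped FBS; compound exposure 16 hr at 37C, 5% CO2; detection by FRET beta-lactamase substrate, 2 hr, room temperature.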
On the % scale 0 is the no-effect control and ±100 the full control effect.

CCc1cc(OC)c(C[C@H](C)N)cc1OC
inactive: Potency [1] | Potency [2] | outcome [3] | outcome [4] | Potency [5] | outcome [6] | outcome [7] | Potency [8] | outcome [9] | Potency [10] | Potency [11]

ClCC1CO1 (stereo unspecified)
inactive: Potency [1] | Potency [12] | Potency [13] | outcome [3] | Potency [14] | outcome [4] | Potency [5] | outcome [6] | Potency [15] | outcome [7] | Potency [8] | Potency [10] | max activation [16] -3.74% | Potency [17] | Potency [18] | Potency [19]

CCOC(=O)N(C)N=O
inactive: Potency [2] | Potency [20] | Potency [12] | Potency [13] | outcome [3] | Potency [14] | outcome [4] | Potency [5] | outcome [6] | outcome [7] | Potency [8] | outcome [9] | Potency [10] | Potency [19]

CC(C)(N)Cc1ccc(Cl)cc1
inactive: Potency [1] | Potency [20] | outcome [3] | outcome [4] | Potency [15] | outcome [7] | Potency [8] | outcome [9] | Potency [10] | Potency [11] | max activation [16] -1.44% | Potency [17] | Potency [18] | Potency [19]

O=C(Cl)/C=C/C(=O)Cl
inactive: Potency [1] | Potency [12] | outcome [3] | outcome [4] | outcome [7] | Potency [8] | outcome [9] | Potency [10] | Potency [11] | Potency [19]

Brc1c(Br)c(Br)c(Br)c(Br)c1Br
inactive: activity change, negative = cytotoxicity [1] 2.08% [at 8.39 µM] | activity change, negative = cytotoxicity [12] -1.74% [at 8.39 µM] | viability change, negative = cytotoxic [3] -1.01% [at 6.97 µM] | activation [4] 3.82% [at 6.97 µM] | activity change, negative = cytotoxicity [15] 1.06% [at 8.39 µM] | caspase activation [7] 0.467% [at 8.39 µM] | activity change, negative = cytotoxicity [8] 1.28% [at 8.39 µM] | caspase-3/7 activation [9] -0.0086% [at 8.39 µM] | activity, negative = inhibition [19] -5.69% [at 10.5 µM]

O=P(O)(O)c1ccccc1
inactive: Potency [2] | Potency [20] | Potency [12] | Potency [13] | outcome [3] | Potency [14] | outcome [4] | Potency [5] | outcome [6] | outcome [7] | Potency [8] | outcome [9] | Potency [10] | Potency [11] | Potency [19]

Cn1c(CCCC(=O)O)nc2cc(N(CCCl)CCCl)ccc21
inactive: Potency [1] | Potency [2] | Potency [12] | outcome [3] | Potency [14] | outcome [4] | Potency [5] | outcome [6] | outcome [7] | outcome [9] | Potency [10] | Potency [11] | max activation [16] -0.144% | Potency [17] | Potency [18] | Potency [19]

CC[C@H](N)c1ccccc1
inactive: Potency [1] | Potency [20] | Potency [12] | Potency [13] | outcome [3] | Potency [14] | outcome [4] | Potency [15] | outcome [7] | Potency [8] | outcome [9] | Potency [10] | Potency [19]

CCOP(=O)(CN(CCO)CCO)OCC
inactive: Potency [1] | Potency [2] | Potency [12] | outcome [3] | Potency [14] | outcome [4] | Potency [15] | outcome [7] | Potency [8] | outcome [9] | Potency [10] | Potency [11] | Potency [19]
